Test results taken from PubChem BioAssay AID1159580 (chemical genetic matrix, 2015).
The campaign covered roughly 5,500 compounds. About 2,000 (36%) were called active. About 18% were inconclusive and are not listed. Rule as the data show it: active = normalized growth mostly below about 0.91 (no sharp cut-off); inconclusive = no clear call, values can overlap the other calls; inactive = mostly above about 0.92. Some of the results follow.

Assay: chemical genetic growth profiling, strain panel (AID 1159580);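 also: tested at 20 µM; growth read once vehicle control cultures reached saturation at 30 °C; 1 = growth at the plate median or of vehicle wells; lower values mean less growth of the strain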
Conditions: growth OD

Measured: normalized growth

Oc1cc(O)c2c(c1)O[C@H](c1ccc(O)c(O)c1)[C@@H](O)C2
inactive: S. cerevisiae deletion strains, locus YJR066W, strain TOR1, hits give low values 0.927 | S. cerevisiae deletion strains, locus YJR075W, strain HOC1, hits give low values 1 | S. cerevisiae deletion strains, locus YKL009W, strain mrt4, hits give low values 0.991 | S. cerevisiae deletion strains, locus YKL068W, hits give low values 0.977 | S. cerevisiae deletion strains, locus YKL085W, strain MDH1 (second series), hits give low values 0.981 | S. cerevisiae deletion strains, locus YKL085W, strain MDH1, hits give low values 0.981 | S. cerevisiae deletion strains, locus YKL160W, strain elf1, hits give low values 1.02 | S. cerevisiae deletion strains, locus YKR001C, strain vps1, hits give low values 1.03 | S. cerevisiae deletion strains, locus YKR026C, strain gcn3, hits give low values 0.973 | S. cerevisiae deletion strains, locus YKR091W, strain srl3, hits give low values 1.01 | S. cerevisiae deletion strains, locus YLL001W, strain dnm1, hits give low values 1.01 | S. cerevisiae deletion strains, locus YLL026W, hits give low values 1 | S. cerevisiae deletion strains, locus YLL041C, strain sdh2, hits give low values 1.01 | S. cerevisiae deletion strains, locus YLR027C, strain aat2, hits give low values 1.02 | S. cerevisiae deletion strains, locus YLR039C, strain RIC1, hits give low values 0.919 | S. cerevisiae deletion strains, locus YLR058C, strain SHM2, hits give low values 0.973 | S. cerevisiae deletion strains, locus YLR102C, strain apc9, hits give low values 0.985 | S. cerevisiae deletion strains, locus YLR113W, strain HOG1, hits give low values 0.987 | S. cerevisiae deletion strains, locus YLR221C, strain rsa3, hits give low values 1.02 | S. cerevisiae deletion strains, locus YLR258W, strain gsy2, hits give low values 1 | S. cerevisiae deletion strains, locus YLR262C, strain YPT6 (second series), hits give low values 1.02 | S. cerevisiae deletion strains, locus YLR262C, strain YPT6, hits give low values 0.945 | S. cerevisiae deletion strains, locus YLR268W, strain sec22, hits give low values 1.02 | S. cerevisiae deletion strains, locus YLR320W, strain mms22, hits give low values 1.01 | S. cerevisiae deletion strains, locus YLR330W, strain CHS5, hits give low values 1 | S. cerevisiae deletion strains, locus YLR342W, strain FKS1 (second series), hits give low values 1.02 | S. cerevisiae deletion strains, locus YLR342W, strain FKS1, hits give low values 1.01 | S. cerevisiae deletion strains, locus YLR357W, strain rsc2, hits give low values 0.987 | S. cerevisiae deletion strains, locus YLR370C, strain arc18, hits give low values 1.01 | S. cerevisiae deletion strains, locus YLR371W, strain rom2, hits give low values 1.01 | S. cerevisiae deletion strains, locus YLR384C, strain iki3, hits give low values 0.997 | S. cerevisiae deletion strains, locus YLR418C, strain cdc73, hits give low values 0.965 | S. cerevisiae deletion strains, locus YML016C, strain PPZ1, hits give low values 0.999 | S. cerevisiae deletion strains, locus YML032C, strain rad52, hits give low values 0.947 | S. cerevisiae deletion strains, locus YML120C, strain ndi1, hits give low values 1.01 | S. cerevisiae deletion strains, locus YML124C, strain tub3, hits give low values 0.985 | S. cerevisiae deletion strains, locus YMR058W, strain fet3, hits give low values 1.02 | S. cerevisiae deletion strains, locus YMR078C, strain ctf18, hits give low values 0.984 | S. cerevisiae deletion strains, locus YMR125W, strain sto1, hits give low values 1.01 | S. cerevisiae deletion strains, locus YMR129W, hits give low values 1.02 | S. cerevisiae deletion strains, locus YMR205C, strain PFK2, hits give low values 1 | S. cerevisiae deletion strains, locus YMR223W, strain ubp8, hits give low values 0.972 | S. cerevisiae deletion strains, locus YMR231W, strain pep5, hits give low values 1 | S. cerevisiae deletion strains, locus YMR263W, strain SAP30, hits give low values 0.993 | S. cerevisiae deletion strains, locus YMR307W, strain GAS1, hits give low values 1.01 | S. cerevisiae deletion strains, locus YNL067W, strain RPL9B, hits give low values 0.983 | S. cerevisiae deletion strains, locus YNL071W, strain lat1, hits give low values 1.02 | S. cerevisiae deletion strains, locus YNL128W, strain TEP1, hits give low values 0.97 | S. cerevisiae deletion strains, locus YNL183C, strain NPR1, hits give low values 0.95 | S. cerevisiae deletion strains, locus YNL209W, strain ssb2, hits give low values 1.01 | S. cerevisiae deletion strains, locus YNL233W, strain BNI4, hits give low values 0.993 | S. cerevisiae deletion strains, locus YNL248C, strain rpa49, hits give low values 1.03 | S. cerevisiae deletion strains, locus YNL250W, strain rad50, hits give low values 0.981 | S. cerevisiae deletion strains, locus YNL271C, strain bni1, hits give low values 0.988 | S. cerevisiae deletion strains, locus YNL298W, strain CLA4, hits give low values 0.969 | S. cerevisiae deletion strains, locus YNL307C, strain MCK1, hits give low values 0.989 | S. cerevisiae deletion strains, locus YNL322C, strain KRE1 (second series), hits give low values 1.01 | S. cerevisiae deletion strains, locus YNL322C, strain KRE1, hits give low values 0.99 | S. cerevisiae deletion strains, locus YNR049C, strain mso1, hits give low values 1 | S. cerevisiae deletion strains, locus YNR052C, strain pop2, hits give low values 0.995 | S. cerevisiae deletion strains, locus YOL012C, strain htz1 1.07 | S. cerevisiae deletion strains, locus YOL147C, strain pex11, hits give low values 0.979 | S. cerevisiae deletion strains, locus YOR001W, strain rrp6, hits give low values 1.02 | S. cerevisiae deletion strains, locus YOR061W, strain CKA2, hits give low values 0.97 | S. cerevisiae deletion strains, locus YOR069W, strain VPS5, hits give low values 0.994 | S. cerevisiae deletion strains, locus YOR070C, strain gyp1, hits give low values 0.996 | S. cerevisiae deletion strains, locus YOR080W, strain dia2, hits give low values 1 | S. cerevisiae deletion strains, locus YOR083W, strain WHI5, hits give low values 1.02 | S. cerevisiae deletion strains, locus YOR106W, strain vam3, hits give low values 1.03 | S. cerevisiae deletion strains, locus YOR136W, strain idh2, hits give low values 1 | S. cerevisiae deletion strains, locus YOR144C, strain elg1, hits give low values 0.983 | S. cerevisiae deletion strains, locus YOR184W, strain ser1, hits give low values 0.995 | S. cerevisiae deletion strains, locus YOR231W, strain MKK1, hits give low values 0.987 | S. cerevisiae deletion strains, locus YOR265W, strain rbl2, hits give low values 1 | S. cerevisiae deletion strains, locus YOR270C, strain vph1, hits give low values 1.07 | S. cerevisiae deletion strains, locus YOR290C, strain snf2, hits give low values 0.971 | S. cerevisiae deletion strains, locus YOR316C, strain cot1, hits give low values 0.979 | S. cerevisiae deletion strains, locus YPL051W, strain arl3, hits give low values 1.02 | S. cerevisiae deletion strains, locus YPL078C, strain atp4, hits give low values 1.01 | S. cerevisiae deletion strains, locus YPL106C, strain sse1, hits give low values 1 | S. cerevisiae deletion strains, locus YPL240C, strain hsp82, hits give low values 1 | S. cerevisiae deletion strains, locus YPL256C, strain CLN2, hits give low values 0.984 | S. cerevisiae deletion strains, locus YPR119W, strain clb2, hits give low values 0.983 | S. cerevisiae deletion strains, locus YPR141C, strain kar3, hits give low values 0.972 | S. cerevisiae deletion strains, locus YPR163C, strain tif3, hits give low values 0.992 | S. cerevisiae deletion strains, locus YPR167C, strain met16, hits give low values 0.975 | S. cerevisiae deletion strains, strain wtn01, hits give low values 1.05 | S. cerevisiae strains, strain wild type, hits give low values 0.985
